From PubChem BioAssay
Sampled rows, rich in hits. Any-hit rate of the full collection: about 4.3%.
Anthrax LF prot: inhibitors of Bacillus anthracis lethal factor protease; inhibition, % at 10 µM; multiplex microsphere protease cleavage assay, LF; 0.12% of 360,000 active; AID 588501; P15917; also: plate controls were buffer without enzyme for full effect and enzyme alone for no effect
MazF activator: MazEF (E. coli) toxin RNase activation | P0AE70 | FAM/BHQ RNA-DNA oligo cleavage fluorescence, 5 h | activation, % at 20 µM | 0.32% of 350,000 active | AID 504720; in the data active = activation above about 50%
Bead autofluor: compound fluorescence in toxin protease inhibitor counterscreen; compound autofluorescence counterscreen, microsphere flow cytometry; hits give high values; fluorescence intensity (test concentration not listed); 3.1% of 360,000 active; AID 624483; in the data active = fluorescence intensity above about 16000; inconclusive = no clear call, values can overlap the other calls
PfHsp40 yeast: rescue of PfHsp40-mediated yeast toxicity; 0.68% of 340,000 active; S. cerevisiae expressing PfHsp40, growth rescue, ATP luminescence; growth rescue, % at 12.5 µM; in the data active = growth rescue above about 28%, passing the limit was not always enough; inconclusive = no clear call, values can overlap the other calls;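 also: yeast W303a lacking pdr1 and pdr3 grown in galactose medium; growth measured after three days at 30 °C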
BoNT-F LC inh: blocks Botulinum neurotoxin F light chain protease; Multiplex microsphere protease cleavage assay, flow cytometry; inhibition, % at 10 µM; 0.22% of 360,000 active; in the data active = inhibition above about 35%, passing the limit was not always enough; inconclusive = no clear call, values can overlap the other calls; also: plate controls were buffer without enzyme for full effect and enzyme alone for no effect
BoNT-A LC inh2: inhibitors of Botulinum neurotoxin A light chain protease | multiplex microsphere protease substrate cleavage, flow cytometry | inhibition, % at 10 µM | 0.17% of 360,000 active; also: plate controls were buffer without enzyme for full effect and enzyme alone for no effect
Starred values were filed as active, the others as inactive; ? = inconclusive; / = no result shown. Rule as the data show it, unless noted: active = inhibition above about 30%; inconclusive = no clear call, values can overlap the other calls; inactive = below that.

SMILES	Anthrax LF prot	MazF activator	Bead autofluor	PfHsp40 yeast	BoNT-F LC inh	BoNT-A LC inh2
COCCCNc1c2c(nc3ccccc13)CCC2	3	3	3820	/	-1	0
CCCOc1ccc(C(=O)NC(=S)Nc2nc(C)c(C(=O)N(C)C)s2)cc1	-21	-3	18538*	0	15	11
CCCCCCn1c(CN2CCN(Cc3ccccc3)CC2)nc2c1c(=O)n(C)c(=O)n2C	-1	-6	20131*	2	-3	-1
O=C(Nc1ccc(NC(=O)c2sc3ccccc3c2Cl)cc1Cl)c1ccco1	-7	-37	19130*	2	14	8
O=C(C[C@H]1C/C=C\CC[C@H](Cc2ccc(F)cc2)C(=O)OC[C@H]2CCCN2C1=O)NCCO	-2	-21	2931	-2	-4	0
CCC(=O)N1CCc2cc(S(=O)(=O)CCC(=O)NCc3cccc(OC)c3)ccc21	-1	-14	5670	-1	4	1
CCCC(C)c1nnc(NC(=O)COc2ccc3c(c2)OCO3)s1 (stereo unspecified)	2	-23	6058	0	-2	0
CCOC(=O)C1CCCN(C(=O)c2ccc3c(c2)OCO3)C1 (stereo unspecified)	-6	6	6270	0	5	1
COc1ccc2occ(C(=O)c3cccs3)c2c1	-3	10	24929*	-1	-6	-2
COc1ccc(/C=C/C(=O)O)cc1S(=O)(=O)N1CCCC1	-6	3	3678	1	?	-2
CC(=O)Nc1ccc(NC(=O)C(C)N(C)CC(=O)Nc2ccccc2Br)cc1 (stereo unspecified)	-9	0	3132	-2	25	2
CCn1c(=O)c(C(=O)Nn2c(C)nc3ccccc3c2=O)c(O)c2ccccc21	1	-3	2389	5	0	0
O=C(CCN1CCOCC1)Nc1c(-c2ccccc2)c2cc(Br)ccc2[nH]c1=O	-1	-3	8071	0	9	1
COc1cc2c(cc1OC)CN(C(C)C(=O)Nc1ccc(NC(C)=O)cc1)CC2 (stereo unspecified)	-5	14	17392*	0	-8	-4
Cn1cccc1/C=C1\SC(=Nc2ccccc2)NC1=O	13	-7	3910	0	36*	2
CCOC(=O)Cc1csc(NC(=O)CSc2nnc(-c3ccc(NS(=O)(=O)CC)cc3)o2)n1	3	-4	21681*	1	3	2
COc1ccc(-n2nnnc2SCC(=O)Nc2nnn(C)n2)cc1	-2	7	22244*	-1	0	2
COc1ccc(CN2C(=O)C(C)Oc3ccccc32)cc1 (stereo unspecified)	1	-27	4306	1	12	-6
COc1ccc(-n2nc3c(c2NC(=O)COc2ccccc2F)CS(=O)(=O)C3)cc1	-3	5	5412	0	4	1
Cc1ccccc1NC1=NC(=S)N(CC(N)=O)C12CCOC(C)(C)C2 (stereo unspecified)	13	10	3102	0	45*	-2
O=C(Nc1cccc(Br)c1)c1ccn[nH]1	-4	1	21776*	1	-5	-3
COc1ccc(CN2C(=O)CCC2(C)C(=O)NC2CCCCCC2)cc1 (stereo unspecified)	-3	11	23241*	0	1	-2
CNC(=O)c1ccc(NC(=O)/C=C/c2cccc(F)c2)cc1	-3	4	3333	114*	-10	-2
Cn1c(=O)c2c(nc(-n3ccnc3)n2Cc2ccccc2)n(C)c1=O	-1	-2	4140	1	-9	-1
Cc1nc2ccc(C(=O)Nc3ccccc3Cl)cc2s1	0	3	3694	77*	?	3
SMILES	Anthrax LF prot	MazF activator	Bead autofluor	PfHsp40 yeast	BoNT-F LC inh	BoNT-A LC inh2
Cc1ccc(C(=O)NNC(=O)CSc2nnc(-c3ccncc3)n2-c2ccc(C)cc2)cc1	-7	/	20719*	0	2	2
O=C(NCc1ccccc1)c1cccc(NC(=O)C2CC2)c1	-2	1	3936	0	2	0
Cc1ccc(OCC(=O)NNC(=O)CCC(=O)NCc2ccccc2)cc1	-1	-1	22071*	0	1	1
Cc1ccc(NC(=O)c2ncn(CCCNCc3ccccn3)n2)cc1C	-8	3	2752	-1	-7	-1
O=C(Nc1cccc(-c2cnc3ccccc3n2)c1)c1ccncc1	-6	3	3804	-1	-1	0
CC1CCc2cc(F)ccc2N1C(=O)CSc1nnc2c(n1)[nH]c1ccccc12 (stereo unspecified)	-3	5	2206	2	0	0
CC(C)(C)c1ccc(C(=O)CSc2nc3ccccc3c(=O)[nH]2)cc1	0	51*	10936	0	3	0
Cc1ccc2nc(SCc3ccc([N+](=O)[O-])cc3)nc(C)c2c1	0	12	23313*	0	0	?
CC(O)(c1ccc(F)c(F)c1)c1nc(/C=C/c2ccc(C(F)(F)F)cc2)cs1 (stereo unspecified)	-1	/	3895	/	-7	0
Cc1nn(C2CCOC(C)(C)C2)c2c1C(c1ccc(OC(C)C)cc1)SCC(=O)N2 (stereo unspecified)	0	-7	21930*	0	-2	0
CCOC(=O)C1=C(N)Oc2cc(C)oc(=O)c2C12C(=O)N1c3c(cc(OC)cc32)C(C)=CC1(C)C (stereo unspecified)	-4	1	23174*	1	-1	?
CCN1CCN(CCCNC(=O)CCC(=O)N2CCOc3ccc(Cl)cc32)CC1	-7	13	5580	-1	-4	0
O=C1CCCN1CCCNc1nc(NCc2ccccc2)nc2ccsc12	-1	/	3784	/	4	0
Cc1ccc(N2C(=O)CC3(CCCC3)CC2=O)cc1	32*	13	5109	1	?	-5
COc1ccc2ccccc2c1CN1CCCC(CO)C1 (stereo unspecified)	-14	9	22577*	0	-4	?
CN(C)c1oc(-c2ccccc2Cl)nc1C#N	-2	14	10580	1	0	0
COc1ccccc1-c1cc(C(=O)NC(C)C)no1	1	-11	8192	0	-7	0
Cc1ccc(S(=O)(=O)NN=C2CCCc3ccccc32)cc1	-4	2	3592	/	4	0
COC(=O)[C@@H]1C(c2ccccc2)(c2ccccc2)[C@@]1(C)C(=O)OC	0	-6	2104	1	0	0
O=C(O)c1cccc2c1C(=O)c1ccc(Cl)cc1S2(=O)=O	-3	5	3814	0	1	0
COc1cccc(OCCn2cccc2/C=C2/C(=N)N3OC(C)=CC3=NC2=O)c1	-3	-1	2694	0	-1	-1
Cc1ccc(S(=O)(=O)NC(=O)NCc2ccco2)cc1	-4	6	2836	-1	1	0
